Test results: PubChem BioAssay (NCI)
“And” between values parts separate entries of the source, which are not always exact repeats. Equal entries are not always repeated. The panel holds about 83,000 compounds, 20% with a hit somewhere; the sample as a whole holds those more often.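 Cell lines were cultured in 96-well plates, exposed to a single compound concentration, and assessed for percent growth 48 hours later.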 The source made the active and inactive calls. Rule for the calls: active = growth percent below 10; inactive = the rest.

Assays:
Assay in all cases: NCI-60 one-dose screen, 48 h (100 = growth as untreated, 0 = no growth, -100 = all killed)
Settings in all cases: 10 µM unless noted
HCT-15 colon = tested on: HCT-15 colon
HT29 colon = tested on: HT29 colon
SNB-75 CNS = tested on: SNB-75 CNS
SNB-19 CNS = tested on: SNB-19 CNS
U251 CNS = tested on: U251 CNS
PC-3 prostate = tested on: PC-3 prostate
SK-MEL-5 melanoma = tested on: SK-MEL-5 melanoma
UACC-62 melanoma = tested on: UACC-62 melanoma
LOX IMVI melanoma = tested on: LOX IMVI melanoma
SK-MEL-2 melanoma = tested on: SK-MEL-2 melanoma
EKVX NSCLC = tested on: EKVX NSCLC
UO-31 renal = tested on: UO-31 renal
TK-10 renal = tested on: TK-10 renal
ACHN renal = tested on: ACHN renal
CAKI-1 renal = tested on: CAKI-1 renal
A498 renal = tested on: A498 renal
CCRF-CEM leukemia = tested on: CCRF-CEM leukemia
MOLT-4 leukemia = tested on: MOLT-4 leukemia
SK-MEL-28 melanoma = tested on: SK-MEL-28 melanoma
SN12C renal = tested on: SN12C renal

Structure (SMILES) | growth (HCT-15 colon) | growth (HT29 colon) | growth (SNB-75 CNS) | growth (SNB-19 CNS) | growth (U251 CNS) | growth (PC-3 prostate) | growth (SK-MEL-5 melanoma) | growth (UACC-62 melanoma) | growth (LOX IMVI melanoma) | growth (SK-MEL-2 melanoma) | growth (EKVX NSCLC) | growth (UO-31 renal) | growth (TK-10 renal) | growth (ACHN renal) | growth (CAKI-1 renal) | growth (A498 renal) | growth (CCRF-CEM leukemia) | growth (MOLT-4 leukemia) | growth (SK-MEL-28 melanoma) | growth (SN12C renal)
CC(=O)C(/C=N/C(N)=O)=C(/C)O | 104% (inactive) | 101% (inactive) | 93.8% (inactive) | 103% (inactive) | 99.6% (inactive) | 100% (inactive) | 110% (inactive) | 110% (inactive) | 92.9% (inactive) | 119% (inactive) | 108% (inactive) | 91.1% (inactive) | 105% (inactive) | 99.8% (inactive) | 97.9% (inactive) | 92.7% (inactive) | 97.4% (inactive) | 111% (inactive) |  | 
CCC(C)C1(C2CCCC2)NC(=O)NC1=O (centres undefined) | 107% (inactive) and 102% (inactive) | 97.3% (inactive) and 108% (inactive) | 94.5% (inactive) and 103% (inactive) | 98.8% (inactive) and 99.7% (inactive) | 105% (inactive) and 108% (inactive) | 102% (inactive) and 95.2% (inactive) |  | 95.5% (inactive) and 96.8% (inactive) | 92.2% (inactive) | 94.2% (inactive) and 129% (inactive) | 108% (inactive) and 100% (inactive) |  | 92.4% (inactive) and 118% (inactive) | 111% (inactive) and 108% (inactive) |  |  | 92.8% (inactive) and 107% (inactive) |  | 109% (inactive) and 108% (inactive) | 100% (inactive) and 96% (inactive)
Cc1ccc(-c2noc(C)n2)cc1 | 101% (inactive) | 98.3% (inactive) | 85.9% (inactive) | 105% (inactive) |  | 97.9% (inactive) | 99.7% (inactive) | 105% (inactive) | 99.7% (inactive) | 120% (inactive) |  | 84% (inactive) | 107% (inactive) | 105% (inactive) | 94.5% (inactive) | 80.8% (inactive) | 103% (inactive) | 90.5% (inactive) | 110% (inactive) | 102% (inactive)
N/C(=N\N=C\c1ccc2c(c1)OCO2)N/N=C\c1ccc2c(c1)OCO2 | 103% (inactive) and 93.7% (inactive) | 88.4% (inactive) and 13% (inactive) | 113% (inactive) and 135% (inactive) | 108% (inactive) and 92.1% (inactive) | 99.4% (inactive) and 84.6% (inactive) | 103% (inactive) and 89.6% (inactive) | 112% (inactive) | 112% (inactive) and 90.7% (inactive) |  | 103% (inactive) and 136% (inactive) | 113% (inactive) | 99.5% (inactive) and 77.3% (inactive) | 140% (inactive) and 153% (inactive) | 111% (inactive) and 97.7% (inactive) | 99% (inactive) and 103% (inactive) |  | 50.6% (inactive) and 45.3% (inactive) |  | 112% (inactive) and 45.6% (inactive) | 107% (inactive) and 89% (inactive)
Nc1ccc2ccc(N)cc2c1 | 74.4% (inactive) | 94.2% (inactive) | 91.3% (inactive) | 96.1% (inactive) |  | 60.3% (inactive) | 83% (inactive) | 80.7% (inactive) | 65.1% (inactive) | 68.4% (inactive) |  | 59.4% (inactive) | 117% (inactive) | 84.8% (inactive) | 75.7% (inactive) |  |  |  | 92.1% (inactive) | 88.5% (inactive)
O=C(c1ccc(Cl)cc1)C(NCCO)c1ccc(Cl)cc1 (centres undefined) | 99.7% (inactive) and 99% (inactive) | 109% (inactive) and 92.2% (inactive) | 90.1% (inactive) and 81.8% (inactive) |  | 95.9% (inactive) and 102% (inactive) | 81.9% (inactive) and 84.4% (inactive) | 91.9% (inactive) and 105% (inactive) | 85.3% (inactive) and 79.9% (inactive) | 94.8% (inactive) and 96.1% (inactive) | 102% (inactive) | 103% (inactive) | 80.6% (inactive) and 83.8% (inactive) | 105% (inactive) and 98.6% (inactive) |  |  | 92.7% (inactive) and 110% (inactive) | 99.7% (inactive) and 129% (inactive) | 86.6% (inactive) and 96.6% (inactive) | 111% (inactive) and 105% (inactive) | 99.6% (inactive) and 100% (inactive)
N#CCCOc1ccccc1 | 97.5% (inactive) | 100% (inactive) | 101% (inactive) | 108% (inactive) |  | 88.7% (inactive) | 105% (inactive) | 127% (inactive) | 102% (inactive) | 89.4% (inactive) |  | 92.8% (inactive) | 97.2% (inactive) | 102% (inactive) | 91.6% (inactive) | 101% (inactive) | 95.7% (inactive) | 90.4% (inactive) | 101% (inactive) | 
O=C1NC(=O)C2(CCc3ccccc32)N1 (centres undefined) | 104% (inactive) and 108% (inactive) | 104% (inactive) and 109% (inactive) | 96.2% (inactive) and 94.1% (inactive) | 96.2% (inactive) and 103% (inactive) | 109% (inactive) and 99% (inactive) | 133% (inactive) and 88.2% (inactive) | 99.4% (inactive) and 108% (inactive) | 100% (inactive) and 96.7% (inactive) | 103% (inactive) and 95.7% (inactive) | 129% (inactive) and 51.4% (inactive) | 103% (inactive) and 99.9% (inactive) |  | 105% (inactive) and 99.5% (inactive) | 111% (inactive) and 96.7% (inactive) | 98.4% (inactive) and 89.7% (inactive) | 94.4% (inactive) | 118% (inactive) and 94.2% (inactive) | 101% (inactive) and 83.3% (inactive) |  | 104% (inactive) and 95.1% (inactive)
C=C1C(=O)O[C@H]2[C@H]1CC/C(COC(=O)NC1CCC(O)CC1)=C\CC[C@@]1(C)O[C@@H]21 (some centres undefined) | 92.2% (inactive) and 85.3% (inactive) | 60% (inactive) and 43.7% (inactive) | 71% (inactive) and 71.7% (inactive) | 100% (inactive) and 99.5% (inactive) | 91.8% (inactive) and 88.3% (inactive) | 95.5% (inactive) and 90.6% (inactive) |  |  | 90.3% (inactive) and 86.9% (inactive) | 91.2% (inactive) and 86.1% (inactive) | 72.8% (inactive) and 67.5% (inactive) | 78.9% (inactive) and 70.1% (inactive) | 75.2% (inactive) and 71.5% (inactive) | 54.3% (inactive) and 45% (inactive) | 70.3% (inactive) and 64% (inactive) | 105% (inactive) and 101% (inactive) | 16.1% (inactive) and 12.7% (inactive) | 69.5% (inactive) and 63.2% (inactive) |  | 
O=C(Nc1ccc([N+](=O)[O-])cc1Cl)c1cc(Cl)ccc1O | -3.38% (active) and 0.947% (active) | -15.8% (active) and 3.08% (active) | -35.7% (active) and -48.7% (active) |  | 1.12% (active) and 16.7% (inactive) | 2.75% (active) and 6.39% (active) | -89% (active) | -65.7% (active) and -45.3% (active) | -17.5% (active) and -58.5% (active) | -53.2% (active) and -51.7% (active) | -3.89% (active) and 6.47% (active) | -43.8% (active) and -31.8% (active) | -5.15% (active) and 7.49% (active) | -3.01% (active) and 8.03% (active) | -0.639% (active) and -4.62% (active) | -22% (active) | -20% (active) and 9.33% (active) | -44.2% (active) and -6.34% (active) | 5.94% (active) and -10% (active) | -6.44% (active) and 3.08% (active)
CO/N=C/C=C\C(=O)N/C=C/C[C@H]1/C=C/[C@H](O)/C=C\C=C\c2cccc(O)c2C(=O)O1 | 11.9% (inactive) and 16.7% (inactive) | 9.82% (active) and 7.92% (active) | 25.2% (inactive) and -14.6% (active) |  | 33.3% (inactive) and 32.2% (inactive) | 37.5% (inactive) and 25.3% (inactive) | -70.6% (active) and -68.6% (active) | -1.1% (active) and -43.6% (active) | -45.7% (active) and -73.7% (active) | 5.72% (active) and -20.7% (active) | 35.1% (inactive) and 47.9% (inactive) | 14.2% (inactive) and -7.71% (active) | 53.9% (inactive) and 52% (inactive) | 31.1% (inactive) and 22.4% (inactive) | 9.88% (active) and 2.94% (active) | 44.1% (inactive) and 10.3% (inactive) | 33% (inactive) and 32.7% (inactive) | 27.7% (inactive) and 14.6% (inactive) | 32.1% (inactive) | 48.5% (inactive) and 40.9% (inactive)
